# Values joined by “and” are separate entries in the source; they are usually repeats but may differ in a detail not shown here. Equal entries are not always repeated. Out of some 220,000 compounds screened, about 820 (0.37%) were called active. What follows is part of a selection rich in actives, with near analogues and random picks from the rest. A number with no mark means an inactive call. Rule as the data show it: active = fluorescence above about 47; inactive = the rest.
# Assay: green autofluorescence of compounds with avidin beads – biophysical, 488/530 nm, flow cytometry, artefact control, profiling panel (AID 1775)
# Conditions: compound fluorescence 488/530 nm, at 10 µM, hits give high values
row,SMILES,fluorescence (KMESF)
1,C/C(=N\Nc1cccc(C(=O)O)c1)c1ccc2c(c1)Nc1ccccc1S2,11
2,CCOC(=O)C(C)Sc1nnc(CSc2nc3nc(C)cc(C)n3n2)o1 (centres undefined),15
3,O=C(O)Cc1csc(-c2cccc(Oc3ccccc3)c2)n1,6 and 3
4,CCOC(=O)c1oc2c(CN3CCN(C)CC3)c(O)ccc2c(=O)c1-c1ccc(Br)cc1,189 (active)
5,CCCN(CCC)C(=S)Nc1cc(C(=O)OC)ccc1C(=O)OC,3
6,COc1ccc(Br)cc1C(=O)Nc1cccc(C)c1C,8
7,CC(=O)N(OCc1ccc(OC(C)C)c(Cl)c1)C(C)=O,8
8,CCc1ccccc1NC(=O)Cc1cn(C)c2ccccc12,10
9,Cc1c(CN2CCC(C)CC2)c(=O)n(-c2ccccc2)n1C,9
10,CCNC(=O)CCc1nc(-c2ccc(C(C)(C)C)cc2)no1,49 (active)
11,CCOC(=O)c1sc(NC(=O)c2ccncc2)nc1C,4
12,CCOC(=O)c1sc(/N=C/Nc2nc(C)c(C(=O)OCC)s2)nc1C,54 (active)
13,COc1ccc(/C(=N\O)c2nccc3cc(OC)c(OC)cc23)cc1OC,7
14,O=C(COC(=O)CCC(=O)c1cccs1)NCc1ccco1,9
15,COc1ccc2c(c1)cc1n2CCN=C1NN,7
16,O=C(/C=C/c1ccc(Cl)c([N+](=O)[O-])c1)c1ccc(O)cc1,6
17,O=C(CCCCCn1c(=O)[nH]c2ccccc2c1=O)NCCc1c[nH]c2ccccc12,14
18,FC(F)Oc1ccccc1C1CC(c2ccc(Br)s2)Nc2ncnn21 (centres undefined),72 (active)
19,Cc1cccc(N2CCN(Cc3c(C)n(C)n(-c4ccccc4)c3=O)CC2)c1C,16
20,CCN1CCN(Cc2c(O)ccc3c(=O)c(-c4ccc(OC)c(OC)c4)c(C(F)(F)F)oc23)CC1,16
21,CC(=O)NCC(=O)N(Cc1ccco1)C1(C(=O)NC2CCCC2)CCCCC1,6
22,CCOC(=O)c1nc(C)n(-c2ccc(Cl)cc2Cl)n1,8
23,Cc1nc(-c2ccc(Cl)cc2)sc1C1(C)CC(c2ccccc2F)=NO1 (centres undefined),7
24,Cc1ccc2nc(-c3cccnc3)c(NC3CCCC3)n2c1,9
25,CCNC(=O)COc1cc(C)c(Br)c(C)c1,9

row,SMILES,fluorescence (KMESF)
1,Clc1ccc(C[n+]2cc(-c3ccccc3)n3c2CCC3)cc1,7
2,COc1cc2c(cc1OC)C(c1ccc(C)o1)CC(=O)N2 (centres undefined),22
3,CN=C(c1ccccc1)c1c(C)cccc1C,1
4,O=C(Cc1c(F)cccc1Cl)N1CCN(C(=O)c2ccco2)CC1,91 (active)
5,Cc1nnc(OCC(=O)NCCC2=CCCCC2)c2ccccc12,20
6,Cc1ccccc1N(C(=O)Cc1cccs1)C(C(=O)NC1CCCCC1)c1cn(C)nc1C (centres undefined),12
7,COc1ccc(S(=O)(=O)N2CCCCCC2)cc1C(=O)OCC(=O)Nc1cc(C)on1,11
8,O=C(CCCCn1c(=O)[nH]c2ccccc2c1=O)NCc1ccc2c(c1)OCO2,81 (active)
9,O=C(/C=C/Nc1ccccc1)c1cnc(-c2ccccc2)s1,49 (active)
10,CCOC(=O)c1c(/N=C/c2cc(C)ccc2O)sc2c1CCC2,14
11,Cc1ccc(S(=O)(=O)CC(=O)Nc2c(C)n(C)n(-c3ccccc3)c2=O)cc1,12
12,CC(C)C(=O)Nc1c(O)c2ccccc2[nH]c1=O,10
13,COc1cc(OC)cc(-c2nc3nc(C)c(CCC(=O)NCc4ccco4)c(C)n3n2)c1,59 (active)
14,O=C(/C(=N\O)n1cncn1)c1ccc(Br)cc1Br,5
15,CCOc1ccc(Br)cc1CSC(=N)N,8
16,COCCCn1c(-c2cccs2)nc2nc3ccccc3nc21,6
17,COC(=O)CNC(=O)c1ccc(OC2CCN(C(=O)C3CC3)CC2)cc1,7
18,COC(=O)c1c(C)oc(C)c1S(=O)(=O)NCc1ccc(Cl)cc1,6
19,O=C1CS(=O)CN1c1ccc(Oc2ccccc2)cc1 (centres undefined),9
20,COc1cc(C(=O)NCc2nnc(SCC(=O)Nc3nc4ccc(C)cc4s3)o2)cc(OC)c1OC,19
21,CC(C)CCNC(=O)C(C)N(C(=O)Cn1nnc(-c2ccc(F)cc2)n1)C1CCCC1 (centres undefined),51 (active)
22,NC(=O)N/N=C\c1cccs1,12
23,O=C(NCCOc1ccccc1Cl)C(=O)Nc1ccccc1,2
24,O=S(=O)(NCCc1csc(-c2ccccc2)n1)c1cccnc1,5
25,CCOc1ccc(S(=O)(=O)N/N=C(\C)c2ccc(Cl)c(Cl)c2Cl)cc1,7

row,SMILES,fluorescence (KMESF)
1,O=C(N/N=C/c1cccc2cccnc12)[C@H]1C[C@@H]1c1ccccc1,4
2,CSc1nc2nc(-c3cccc(C(F)(F)F)c3)ccn2n1,28
3,COc1ccc(C2CC(c3ccccc3)Nc3ncnn32)cc1 (centres undefined),9
4,Cn1c(CCC(=O)OCC(=O)NCc2ccccc2Cl)nc(=O)c2ccccc21,21
5,CCCC1C(c2ccccc2)C(C#N)(C#N)C2(C#N)CC1(N)NC2=O (centres undefined),90 (active)
6,COC(=O)c1ccc(S(=O)(=O)N(CCO)Cc2ccccc2)n1C,6
7,N#Cc1ccc(N2Cc3ccccc3/C2=N/C(=O)Nc2ccc(Cl)cc2)cc1,15
8,O=C(Nc1ccc(-n2ccnc2P(=O)(O)c2ccccc2)cc1)c1ccccc1Br,81 (active)
9,CNC(=S)NNC(=O)c1oc2nc(-c3ccccc3)cc(-c3ccco3)c2c1N,7
10,CC(O)c1nc2ccccc2n1Cc1ccc([N+](=O)[O-])cc1 (centres undefined),7
11,Cc1ccccc1C(OCCN(C)C)C1CCCCC1 (centres undefined),13
12,COc1ccc(CCNC(=O)CCCCn2c(=O)[nH]c3ccccc3c2=O)cc1OC,39
13,Cc1cc(OC(=O)c2ccccc2)c([N+](=O)[O-])c(=O)[nH]1,13
14,Nc1c(-c2ccc(F)cc2)cnn1C1CCS(=O)(=O)C1 (centres undefined),7
15,Cc1ccc(-n2c(C)cc(C(=O)CSc3nnc4ccccn34)c2C)cc1,11
16,CC(C)OCCCNc1nc2c(c(=O)n(Cc3ccccc3F)c(=O)n2C)n1C,16
17,CC(NC(=O)COC(=O)c1cc(=O)[nH]c2ccccc12)c1ccccc1 (centres undefined),7
18,CCC(C)(C)n1nnnc1C(c1cccs1)N1CCN(Cc2ccccc2)CC1 (centres undefined),5
19,O=C(COC(=O)Cn1cnc2ccccc2c1=O)NCC12CC3CC(CC(C3)C1)C2,5
20,Cc1cs/c(=N\N=C\c2ccc(O)cc2)n1Cc1ccco1,7
21,O=C(Cc1c[nH]c2ccccc12)OCCOC(=O)Cc1c[nH]c2ccccc12,21
22,CC(C)=CC(=O)Nc1nnc(-c2ccc(F)cc2)s1,71 (active)
23,COC/C=C/C1=CC2=CC(=O)C(C)(OC(=O)CCC(=O)OC)C(=O)C2=CO1 (centres undefined),10
24,O=C(NC1CC1)c1ccc(-c2ccccc2)cc1,11

# Reference: PubChem BioAssay AID1775 (NMMLSC, 2009)
